PubChem BioAssay AID1159580 (chemical genetic matrix, 2015)
The whole screen tested about 5,500 compounds, of which about 2,000 (36%) were called active. About 18% were inconclusive and are not listed. Cut-off read from the data, not from the text of the source: active = normalized growth mostly below about 0.91 (no sharp cut-off); inconclusive = no clear call, values can overlap the other calls; inactive = mostly above about 0.92. Some of the results follow.

Assay: chemical genetic growth profiling, strain panel (AID 1159580);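 note: tested at 20 µM; growth read once vehicle control cultures reached saturation at 30 °C; 1 = growth at the plate median or of vehicle wells; lower values mean less growth of the strain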
Details: growth OD
[1] = S. cerevisiae deletion strains, locus YAL013W, strain DEP1, hits give low values
[2] = S. cerevisiae deletion strains, locus YBR229C, strain ROT2, hits give low values
[3] = S. cerevisiae deletion strains, locus YDL101C, strain DUN1, hits give low values
[4] = S. cerevisiae deletion strains, locus YDR150W, strain NUM1, hits give low values
[5] = S. cerevisiae deletion strains, locus YEL061C, strain CIN8, hits give low values
[6] = S. cerevisiae deletion strains, locus YGR078C, strain PAC10, hits give low values
[7] = S. cerevisiae deletion strains, locus YHR030C, strain SLT2, hits give low values
[8] = S. cerevisiae deletion strains, locus YHR087W, strain rtc3, hits give low values
[9] = S. cerevisiae deletion strains, locus YJL187C, strain SWE1, hits give low values
[10] = S. cerevisiae deletion strains, locus YJR043C, strain POL32, hits give low values
[11] = S. cerevisiae deletion strains, locus YJR075W, strain HOC1, hits give low values
[12] = S. cerevisiae deletion strains, locus YLR039C, strain RIC1, hits give low values
[13] = S. cerevisiae deletion strains, locus YLR058C, strain SHM2 (second series), hits give low values
[14] = S. cerevisiae deletion strains, locus YLR085C, strain ARP6, hits give low values
[15] = S. cerevisiae deletion strains, locus YLR262C, strain YPT6, hits give low values
[16] = S. cerevisiae deletion strains, locus YML094W, strain GIM5, hits give low values
[17] = S. cerevisiae deletion strains, locus YMR219W, strain ESC1, hits give low values
[18] = S. cerevisiae deletion strains, locus YMR263W, strain SAP30, hits give low values
[19] = S. cerevisiae deletion strains, locus YMR307W, strain GAS1, hits give low values
[20] = S. cerevisiae deletion strains, locus YNL153C, strain GIM3, hits give low values
[21] = S. cerevisiae deletion strains, locus YNL298W, strain CLA4 (second series), hits give low values
[22] = S. cerevisiae deletion strains, locus YNL322C, strain KRE1, hits give low values
[23] = S. cerevisiae deletion strains, locus YNR030W, strain Alg12, hits give low values
[24] = S. cerevisiae deletion strains, locus YPL055C, strain LGE1, hits give low values
[25] = S. cerevisiae deletion strains, locus YPL241C, strain CIN2, hits give low values
[26] = S. cerevisiae deletion strains, locus YPR135W, strain CTF4, hits give low values

Measured: normalized growth

CC(C)(CC(=O)O)CC(=O)Nc1cc(C(F)(F)F)cc(C(F)(F)F)c1
inactive: [1] 0.997 | [2] 1.01 | S. cerevisiae deletion strains, locus YCL061C, strain MRC1, hits give low values 1.03 | [3] 0.997 | S. cerevisiae deletion strains, locus YDL134C, strain PPH21, hits give low values 0.999 | [4] 0.993 | [5] 0.998 | [6] 1.01 | S. cerevisiae deletion strains, locus YGR229C, strain SMI1, hits give low values 1 | [7] 1.01 | [8] 1 | [9] 1 | [10] 0.997 | [11] 0.997 | [12] 1.03 | [13] 1.01 | [14] 1.03 | [15] 1.02 | [16] 0.969 | [17] 1.01 | [18] 1.05 | [19] 0.967 | [20] 1.01 | [21] 1.01 | [22] 0.973 | S. cerevisiae deletion strains, locus YOL006C, strain TOP1, hits give low values 0.964 | [24] 1.01 | [26] 1.06
active: [23] 0.537 | [25] 0.639

O=C(Nc1cc(C(F)(F)F)cc(C(F)(F)F)c1)C(c1ccccc1)C1CCCC1 (stereo not drawn)
inactive: [1] 1.02 | [2] 1.01 | [3] 1.02 | [4] 1.02 | [5] 0.969 | [6] 1.03 | [7] 1.06 | [8] 1 | [9] 1.02 | [10] 1.01 | [11] 1.03 | [12] 1.04 | [13] 1 | [14] 1.01 | [15] 0.998 | [16] 1.02 | [17] 1 | [18] 1.02 | [19] 1.04 | [20] 1.01 | [21] 1.03 | [22] 1.01 | [23] 1.01 | [24] 1.03 | [25] 1.03 | [26] 1.01 | S. cerevisiae strains, strain wild type, hits give low values 1

Nc1ccccc1C(=O)Nc1cc(C(F)(F)F)cc(C(F)(F)F)c1
active: S. cerevisiae deletion strains, locus YLR113W, strain HOG1, hits give low values 0.762 | S. cerevisiae deletion strains, locus YPL256C, strain CLN2, hits give low values 0.781
inactive: S. cerevisiae deletion strains, locus YAR019C, strain CDC15, hits give low values 0.957 | S. cerevisiae deletion strains, locus YBL105C, strain PKC1, hits give low values 0.973 | S. cerevisiae deletion strains, locus YBR135W, strain CKS1, hits give low values 0.985 | S. cerevisiae deletion strains, locus YBR136W, strain MEC1, hits give low values 0.946 | S. cerevisiae deletion strains, locus YBR160W, strain CDC28, hits give low values 0.982 | S. cerevisiae deletion strains, locus YDL017W, strain CDC7, hits give low values 0.978 | S. cerevisiae deletion strains, locus YDL028C, strain MPS1, hits give low values 0.943 | [3] 0.937 | S. cerevisiae deletion strains, locus YDL108W, strain KIN28, hits give low values 0.969 | S. cerevisiae deletion strains, locus YDL132W, strain cdc53, hits give low values 0.967 | S. cerevisiae deletion strains, locus YDL214C, strain PRR2, hits give low values 1 | S. cerevisiae deletion strains, locus YDR052C, strain DBF4, hits give low values 0.97 | S. cerevisiae deletion strains, locus YDR054C, strain cdc34, hits give low values 0.96 | S. cerevisiae deletion strains, locus YDR226W, strain ADK1, hits give low values 0.976 | S. cerevisiae deletion strains, locus YDR477W, strain SNF1, hits give low values 0.992 | S. cerevisiae deletion strains, locus YER123W, strain YCK3, hits give low values 0.957 | S. cerevisiae deletion strains, locus YER133W, strain GLC7, hits give low values 1.01 | S. cerevisiae deletion strains, locus YFL009W, strain cdc4, hits give low values 0.968 | S. cerevisiae deletion strains, locus YFL029C, strain CAK1, hits give low values 0.944 | S. cerevisiae deletion strains, locus YFR003C, strain YPI1, hits give low values 0.984 | S. cerevisiae deletion strains, locus YFR019W, strain FAB1, hits give low values 0.986 | S. cerevisiae deletion strains, locus YFR028C, strain CDC14, hits give low values 0.974 | S. cerevisiae deletion strains, locus YGR040W, strain KSS1, hits give low values 1.01 | S. cerevisiae deletion strains, locus YGR052W, strain FMP48, hits give low values 0.921 | S. cerevisiae deletion strains, locus YGR092W, strain DBF2, hits give low values 0.961 | [7] 0.855 | S. cerevisiae deletion strains, locus YHR079C, strain IRE1, hits give low values 0.836 | S. cerevisiae deletion strains, locus YHR082C, strain KSP1, hits give low values 0.851 | S. cerevisiae deletion strains, locus YHR205W, strain SCH9, hits give low values 0.816 | S. cerevisiae deletion strains, locus YIL147C, strain SLN1, hits give low values 0.946 | S. cerevisiae deletion strains, locus YJL095W, strain BCK1, hits give low values 0.844 | S. cerevisiae deletion strains, locus YJL128C, strain PBS2, hits give low values 0.914 | S. cerevisiae deletion strains, locus YJL157C, strain FAR1, hits give low values 1.01 | S. cerevisiae deletion strains, locus YJR016C, strain ILV3, hits give low values 0.943 | S. cerevisiae deletion strains, locus YJR066W, strain TOR1 (second series), hits give low values 0.997 | S. cerevisiae deletion strains, locus YJR066W, strain TOR1, hits give low values 0.903 | S. cerevisiae deletion strains, locus YKL048C, strain ELM1, hits give low values 0.949 | S. cerevisiae deletion strains, locus YKL067W, strain YNK1, hits give low values 0.978 | S. cerevisiae deletion strains, locus YKL101W, strain HSL1, hits give low values 0.957 | S. cerevisiae deletion strains, locus YKL193C, strain SDS22, hits give low values 0.955 | S. cerevisiae deletion strains, locus YKL203C, strain TOR2, hits give low values 1.06 | S. cerevisiae deletion strains, locus YLR133W, strain CKI1, hits give low values 0.934 | S. cerevisiae deletion strains, locus YLR403W, strain SFP1, hits give low values 1.02 | S. cerevisiae deletion strains, locus YML070W, strain DAK1, hits give low values 0.933 | S. cerevisiae deletion strains, locus YMR001C, strain CDC5, hits give low values 0.975 | S. cerevisiae deletion strains, locus YMR205C, strain PFK2 (second series), hits give low values 0.947 | S. cerevisiae deletion strains, locus YMR277W, strain FCP1, hits give low values 0.952 | S. cerevisiae deletion strains, locus YNL006W, strain LST8, hits give low values 0.937 | S. cerevisiae deletion strains, locus YNL020C, strain ARK1, hits give low values 0.945 | S. cerevisiae deletion strains, locus YNL161W, strain CBK1, hits give low values 0.971 | S. cerevisiae deletion strains, locus YNL183C, strain NPR1, hits give low values 0.871 | S. cerevisiae deletion strains, locus YNL207W, strain RIO2, hits give low values 0.963 | S. cerevisiae deletion strains, locus YNL222W, strain SSU72, hits give low values 0.977 | S. cerevisiae deletion strains, locus YNL307C, strain MCK1 (second series), hits give low values 0.941 | S. cerevisiae deletion strains, locus YOL078W, strain AVO1, hits give low values 0.961 | S. cerevisiae deletion strains, locus YOL136C, strain PFK27, hits give low values 0.956 | S. cerevisiae deletion strains, locus YOR061W, strain CKA2, hits give low values 0.99 | S. cerevisiae deletion strains, locus YOR119C, strain RIO1, hits give low values 0.981 | S. cerevisiae deletion strains, locus YOR231W, strain MKK1, hits give low values 0.87 | S. cerevisiae deletion strains, locus YOR329C, strain SCD5, hits give low values 0.969 | S. cerevisiae deletion strains, locus YPL031C, strain PHO85, hits give low values 0.991 | S. cerevisiae deletion strains, locus YPL153C, strain RAD53, hits give low values 0.987 | S. cerevisiae deletion strains, locus YPL204W, strain HRR25, hits give low values 0.976 | S. cerevisiae deletion strains, locus YPL209C, strain IPL1, hits give low values 0.952 | S. cerevisiae deletion strains, locus YPR025C, strain CCL1, hits give low values 0.985 | S. cerevisiae deletion strains, locus YPR106W, strain ISR1, hits give low values 0.934 | S. cerevisiae deletion strains, locus YPR111W, strain DBF20, hits give low values 0.946 | S. cerevisiae deletion strains, strain NNK1, hits give low values 0.93 | S. cerevisiae deletion strains, strain TSCII, hits give low values 0.974
